# LmPK inh: inhibitors of Leishmania mexicana pyruvate kinase. Q27686. purified LmPK, Kinase-Glo ATP luminescence, 1 h. Potency, µM (top dose mostly 57.5 µM), inactives show at the highest dose activity change, negative = inhibition, hits mostly inhibitors. hit rate 0.37% among 290,000. AID 1721
# Target sequence (Q27686 whole entry, looked up): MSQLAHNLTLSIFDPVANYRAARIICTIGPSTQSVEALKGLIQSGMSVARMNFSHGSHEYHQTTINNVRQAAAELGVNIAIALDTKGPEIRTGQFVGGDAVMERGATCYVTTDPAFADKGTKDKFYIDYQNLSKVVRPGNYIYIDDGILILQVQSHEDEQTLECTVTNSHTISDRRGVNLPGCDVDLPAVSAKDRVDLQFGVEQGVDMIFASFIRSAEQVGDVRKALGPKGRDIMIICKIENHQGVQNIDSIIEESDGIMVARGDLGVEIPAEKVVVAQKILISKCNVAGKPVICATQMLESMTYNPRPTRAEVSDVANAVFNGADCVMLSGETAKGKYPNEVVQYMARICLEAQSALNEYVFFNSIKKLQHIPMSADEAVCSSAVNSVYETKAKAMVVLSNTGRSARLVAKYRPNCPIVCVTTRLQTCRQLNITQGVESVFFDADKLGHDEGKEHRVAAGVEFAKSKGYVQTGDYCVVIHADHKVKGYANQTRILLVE
#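 ATP generated from ADP (0.1 mM) and PEP (0.5 mM) by 0.1 nM LmPK over 1 h at room temperature (pH 7.2 imidazole buffer) was detected by coupled luciferase luminescence. Values were normalized to uninhibited and no-enzyme wells.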
# Sm TGR block: blocks Schistosoma mansoni thioredoxin glutathione reductase | Q962Y6 | purified TGR, DTNB reduction, TNB absorbance 405 nm | Potency, µM (titrated, usually from 114 µM), for inactives: at the top dose activity change, negative = inhibition, most hits filed as inhibitors | hit rate 3% among 360,000 | AID 485364; also: nearly all actives have a fitted effect of over 60% in size
#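 Kinetic colorimetric format: TGR-catalysed, NADPH-driven DTNB reduction monitored via TNB absorbance. Enzyme dispensed at 20 nM; compound exposure 15 min at room temperature before reaction start.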
# Tb PYK inh: blocks Trypanosoma brucei pyruvate kinase | TbPYK enzyme, Kinase-Glo Plus ATP luminescence, 45 min | Potency, µM (titrated, usually from 76.8 µM), inactives show top-dose activity, negative = inhibition, usual class: inhibitors | Q57TT1 | hit rate 0.12% among 410,000 | AID 624173; also: nearly all actives have a fitted effect of over 50% in size
#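 TbPYK + substrate in 50 mM TEA pH 7.2, 100 mM KCl, 10 mM MgCl2, 0.05% BSA, 0.01% Tween-20; cpd pinned; ADP 130 uM final; 45 min RT; Kinase-Glo Plus 10 min; luminescence endpoint.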
# RE007 growth inh: less growth of the S. pombe RE007 Vpr strain | S. pombe RE007 Vpr strain, BacTiter-Glo ATP luminescence, 24 h | hit rate 0.21% among 360,000 | Potency, µM (titrated, usually from 92.2 µM), for inactives: at the highest dose activity change, negative = less growth, usual class: inhibitors; active = well fitted falling curve with a large enough effect; inconclusive = small, poorly fitted or top-dose-only effect; inactive = no such curve, though single readings can be large or run the other way; also: nearly all actives have a fitted effect of over 50% in size
#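 Fission yeast strain RE007, carrying one chromosomally integrated HIV-1 vpr copy, was seeded at OD 0.01 in PMG+AL medium with 23 nL pinned compound. After 24 h at 30 °C and 99% humidity, viability was read by BacTiter-Glo luminescence.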
# Giardia FBPA inh: Giardia lamblia aldolase inhibition | Potency, µM (highest dose often 59.6 µM), for inactives: at the highest dose activity, negative = inhibition, hits mostly inhibitors | AID 2451 | purified Giardia FBPA | hit rate 0.71% among 290,000; also: nearly all actives have a fitted effect of over 55% in size
#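 Giardia FBPA (40 nM reagent) was preincubated 10 min at RT with compound (up to 57.5 uM final), then substrate plus GAPDH/TPI/NAD/arsenate coupling system with diaphorase/resazurin was added; resorufin fluorescence (525/598 nm) was read after 20 min.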
# Active calls of the source: *; ? = inconclusive; / = no result given; ! = a repeat was not active; [ ] = another dose, or the depositor's remark. Sampled rows, rich in hits. Any-hit rate of the full collection: about 3.3%. Unless noted, calls follow the shape of the dose curve; as a rule, active = well fitted curve in the direction sought with a large enough effect; inconclusive = small, poorly fitted or top-dose-only effect, or another doubt; inactive = no such curve, though single readings can be large; an effect the other way counts as inactive or inconclusive. % is scaled to controls: 0 for no effect and ±100 for the full control effect; potency is read from the fitted curve at half-maximal effect.
SMILES,LmPK inh,Sm TGR block,Tb PYK inh,RE007 growth inh,Giardia FBPA inh
COc1ccc(C2CC(c3ccccc3)Oc3cc4c(cc32)OCO4)cc1 (stereo unspecified),/,/,/,/,16µM*!
CC(=O)N1CCN(CC(=O)c2ccc(Br)cc2)CC1,-1%,-6%,-5%,?,0%
CCOc1ccc(/C=C2\SC(=S)N(NS(=O)(=O)c3ccc(C)cc3)C2=O)cc1OC,-1%,-26%,-4%,-6%,10%
CC(C)C(C(=O)NCc1ccco1)N(C(=O)CNS(=O)(=O)c1ccccc1)C1CCCC1 (stereo unspecified),2%,-32%,4%,3%,-5%
CCSc1nnc(NC(=O)CSc2nnc(Cc3cccn3C)n2CCc2ccccc2)s1,3%,0%,-1%,-15%,5%
Cc1ccoc1C(=O)NCCNC(=O)c1occc1C,/,5%,-9%,-23%,/
COc1cc(OC)cc(-c2cc3ncccc3cn2)c1,/,-20%,-13%,-23%,/
CC[C@@]1(c2cccc(C)c2)C(=O)N(C(=O)OC)N1C(=O)OC,1%,1.6µM*,-13%,9%,5%
CC(C)(C)OC(=O)N/N=C/c1ccc(Br)cc1,-3%,10%,-1%,1%,-3%
O=C1OC(/C(=C\Nc2ccc(F)cc2F)[N+](=O)[O-])c2ccccc21 (stereo unspecified),11%,11µM*,-5%,-6%,1%
CC1(C)CC(N2CCOCC2)=CC(=[N+]2CCOCC2)C1,8%,45µM*,0%,-4%,-6%
COc1ccc(C(=O)CN2CCN(c3ccc(F)cc3)CC2)cc1OC,0%,35µM*,-17%,-23%,-12%
COc1ccc(C(=O)/C=C/C(=O)N(Cc2ccccc2)C(C(=O)NC2CCCCC2)c2ccncc2)c(O)c1 (stereo unspecified),0%,-2%,0%,-19%,-6%
CC(=O)c1cccc(NC(=O)COC(=O)c2ccc(S(C)(=O)=O)c([N+](=O)[O-])c2)c1,3%,3.2µM*,-1%,-23%,0%
Cc1ccc(Cn2nnc3c(=O)n(CC(=O)c4ccccc4)cnc32)cc1,4%,-21%,-2%,7%,12%
CC(C)NC(=S)N1CCN(c2ncccn2)CC1,-3%,-4%,11%,-22%,2%
O=C(O)[C@H]1CCC(=O)N1Cc1ccco1,2%,-15%,-3%,0%,3%
Fc1cccc(NC(=S)N2CCc3ccccc32)c1,-1%,-28%,2%,12%,/
Cc1ccccc1NC(=O)COC(=O)c1ccc(S(C)(=O)=O)c([N+](=O)[O-])c1,-2%,1.4µM*,-6%,-4%,4%
c1coc(-c2nc3nc4ccccc4nc3n2CC2CCCO2)c1 (stereo unspecified),9%,50µM*,-1%,1%,?
C/C(Cl)=C\C[N+](C)(C)CC(=O)OCCc1ccccc1,-2%,7%,2%,4%,-6%
CC(=O)C1(C)OC(N)=C(C#N)C(c2ccccc2)C1(C#N)C#N (stereo unspecified),0%,11µM*,-22%,18%,?
Cc1ccccc1-c1nnc(SCC(=O)Nc2ccc3c(c2)OCCO3)n1N,0%,-1%,-1%,-1%,-2%
CCOc1ccc(C(c2c(O)cc(C)n(Cc3ccco3)c2=O)N2CCN(C)CC2)cc1 (stereo unspecified),/,7.9µM*,-11%,/,/
Nc1c(C(=O)Nc2ccccc2F)sc2nc(-c3ccco3)ccc12,5%,2.8µM*,-5%,-13%,-6%
SMILES,LmPK inh,Sm TGR block,Tb PYK inh,RE007 growth inh,Giardia FBPA inh
CCOC(=O)c1cc2occc2n1CC(=O)Nc1ccc(OC)cc1OC,3%,20µM*,10%,5%,-4%
COc1ccc(CNC(=O)c2nc(SC(C)C)ncc2Cl)cc1,/,-4%,-9%,/,/
COC(=O)c1c(C)oc(C)c1S(=O)(=O)N1CCCC1,3%,50µM*,3%,1%,3%
Cc1c(NC(=O)/C(C#N)=C/c2ccccc2)c(=O)n(-c2ccccc2)n1C,6%,0%,1%,12%,2%
CN1/C(=C/C2CC(=O)N(c3ccc([N+](=O)[O-])cc3)C2=O)C(C)(C)c2ccccc21 (stereo unspecified),-5%,13µM*,-8%,-21%,-18%
O=C1NC(=S)N(c2ccccc2F)C(=O)/C1=C\c1cccs1,14%,7.9µM*,-29%,27%,-5%
COC(Cn1c(-c2cccc(S(=O)(=O)N(C)C)c2)n[nH]c1=S)OC,5%,14%,-16%,0%,-15%
O=C(O)c1ccc2nc(-c3cc4cccc(O)c4oc3=O)[nH]c2c1,/,-27%,20µM*,/,/
CCS(=O)(=O)c1ccc(OC)c(N=Nc2ccc(O)c3ncccc23)c1,-6%,-15%,-12%,18%,15%
Cc1cc(C)cc(NC(=O)CS(=O)(=O)c2ccccc2)c1,-3%,-13%,2%,22%,-8%
COc1ccc(OC)c(C(c2nnnn2Cc2ccco2)N2CCN(C)CC2)c1 (stereo unspecified),-3%,0%,4%,8%,-15%
O=c1c2ccccc2sn1-c1cccc(Cl)c1,/,/,7.1µM*,10µM*,/
O=C(c1ccc(F)cc1)N1CCN(CCc2ccncc2)CC1,/,40µM*,-2%,/,/
CNS(=O)(=O)c1cn(CC(=O)N2CCN(c3ccccc3OC)CC2)cc1S(=O)(=O)NC,/,-1%,5%[15.4 µM],/,/
COC(=O)c1ccccc1NC1=C/C(=N\S(=O)(=O)c2ccc(C(=O)O)cc2)c2ccccc2C1=O,-4%,14µM*,-5%,?,1µM*
CCC1Sc2ccc(S(=O)(=O)CCC(=O)NCc3ccc(C)o3)cc2NC1=O (stereo unspecified),-2%,28µM*,-13%,-7%,-10%
CC1(CCC(=O)N2CCCC(N3CCN(c4ccc(F)cc4)CC3)C2)CC1 (stereo unspecified),-9%,-15%,1%,-13%,/
COC/C=C/C1=CC2=CC(=O)C(C)(OC(=O)c3cnc4ccccc4n3)C(=O)C2=CN1Cc1ccc(OC)cc1 (stereo unspecified),-5%[11.5 µM],16µM*,2%,1%,?
CN(C)C(=O)Oc1ccc(OCc2nc3ccccc3[nH]2)cc1,7.1µM*,-5%,?,?,3%
Cc1c(CCOC(=O)CC23CC4CC(CC(C4)C2)C3)sc[n+]1Cc1ccccc1,2%,-11%,7%,30%,/
Cc1cnnn1-c1ccc(C(=O)CCl)cc1,-4%,5.6µM*,-15%,20%,/
CCCCc1nn2c(=O)cc(COC(=O)c3cccc(NC(=O)c4cccc(Cl)c4)c3)nc2s1,/,1%,4%,/,/
COCCOC(=O)CSc1ncccc1-c1nc2cc(C)c(C)cc2[nH]1,14µM*,18%,-7%,?,-21%
N/C(Cc1ccc(Cl)cc1Cl)=N\OC(=O)c1cccs1,4%,-5%,2%,18µM*,-2%
Cc1c(Br)cc(C(=O)NCc2ccco2)c(C)c1C,2%,35µM*,-12%,-12%,1%
Cc1ccc(C(=O)CSc2nnc(COc3ccc(C#N)cc3)n2-c2ccccc2)cc1,1%,-2%,-16%,3%,1%
CC1Cc2c([nH]c3ccccc23)C2c3ccccc3CN12 (stereo unspecified),-3%,22µM*,-6%,-7%,-13%

# Screening results: PubChem BioAssay, National Center for Advancing Translational Sciences (NCATS)
